Experimental data as given in PubChem BioAssay.
The source made the active and inactive calls. Unless noted, the rule behind the calls is not given here.

Assays:
[1] = system: XIP peptide (Xip251-270) binding; assay: small-molecule binders of XIP peptide, primary screen, biochemical, small-molecule microarray, fluorescence 635/667 nm, 0.1 µg/mL protein (AID 1182); conditions: fluorescent protein binding, 635 nm, higher = more signal, called active from +8 up or from −8 down
XIP peptide (Xip251-270) = assay: small-molecule binders of XIP peptide, primary screen, biochemical, small-molecule microarray, fluorescence 635/667 nm, 0.5 µg/mL protein (AID 1183); conditions: small-molecule microarray binding, fluorescence 635 nm; higher = more signal
[2] = Plasmodium falciparum growth inhibition, primary screen, strain 3D7, DAPI fluorescence, 100 nL (AID 1184);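 note: parasites grown inside human red blood cells in medium with human serum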; conditions: P. falciparum 3D7 growth, 3 d, higher = more signal
[3] = target: Homeobox protein Hox-A13 (Mus musculus) (UniProt Q62424); assay: inhibitors of HoxA13-DNA binding, primary screen, biochemical, fluorescence polarization, labeled oligonucleotide (AID 1185); conditions: 15 min, higher = more signal, called active from +8 up or from −8 down
[4] = inhibitors of hydroxyurea-induced Chk1 phosphorylation, primary screen, imaging, HeLa, phospho-Chk1 antibody, percent positive cells (AID 1186); conditions: hydroxyurea-induced phospho-Chk1 immunofluorescence imaging, higher = more signal
[5] = inhibitors of hydroxyurea-induced Chk1 phosphorylation, primary screen, imaging, HeLa, phospho-Chk1 nuclear intensity (AID 1187); conditions: hydroxyurea-induced phospho-Chk1 immunofluorescence imaging, higher = more signal

Chain of Homeobox protein Hox-A13 (Mus musculus) (Q62424 whole entry, looked up): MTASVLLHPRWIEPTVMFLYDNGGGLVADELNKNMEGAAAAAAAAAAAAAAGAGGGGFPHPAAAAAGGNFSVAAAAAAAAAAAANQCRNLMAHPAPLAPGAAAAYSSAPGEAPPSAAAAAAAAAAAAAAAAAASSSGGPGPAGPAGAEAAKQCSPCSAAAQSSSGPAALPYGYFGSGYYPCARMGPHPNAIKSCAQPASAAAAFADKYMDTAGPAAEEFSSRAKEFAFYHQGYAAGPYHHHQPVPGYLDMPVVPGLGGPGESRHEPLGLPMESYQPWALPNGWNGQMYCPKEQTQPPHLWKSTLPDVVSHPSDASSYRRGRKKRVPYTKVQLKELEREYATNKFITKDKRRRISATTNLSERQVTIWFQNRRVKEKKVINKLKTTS

SMILES | composite z-score [1] | composite z-score (XIP peptide (Xip251-270)) | z-score [2] | z-score [3] | z-score [4] | z-score [5]
[N-]=[N+]=Nc1ccccc1C[C@@]1(C(=O)NCC(O)CO)N=C(c2ccc(OCCCO)cc2)O[C@@H]1c1ccccc1N=[N+]=[N-] (some centres not stated) | 0.0609 (inactive) | 0.0519 | -2.15 | -2.28 (inactive) | -0.0996 (inactive) | 0.263 (inactive)
CCOC(=O)C[C@H]1[C@H](OC(=O)c2ccc(-c3ccccc3)cc2)[C@@H](NC(=O)C2CCCCC2)c2cc(OCCCO)ccc2N1C(=O)Cc1ccc(OC)cc1 | -0.344 (inactive) | -0.355 | -0.0911 | -2.2 (inactive) | -0.0566 (inactive) | 0.295 (inactive)
CCOC(=O)C[C@H]1[C@H](OC(=O)Cc2ccc3c(c2)OCO3)[C@@H](NC(=O)CC(C)C)c2cc(OCCCO)ccc2N1C(=O)c1ccc2ccccc2n1 | 0.216 (inactive) | 0.784 | -2.04 | -4.65 (inactive) | -0.0615 (inactive) | 0.252 (inactive)
COCCCNC(=O)[C@]1(Cc2ccccc2N=[N+]=[N-])N=C(c2ccc(OCCCO)cc2)O[C@@H]1c1ccccc1 | 1.22 (inactive) | 0.77 | -2.17 | -2.62 (inactive) | -0.129 (inactive) | 0.0037 (inactive)
C=C(C(=O)CC[C@H](OC(=O)c1ccccc1-c1ccccc1C(=O)O)c1ccc(OCCO)cc1)C(C)C | 0.0052 (inactive) | 0.569 | -2.71 | -6.36 (inactive) | -0.0593 (inactive) | -0.326 (inactive)
COc1ccc(C(=O)Nc2ccc(CN3C(=O)[C@]4(O[C@H](CC(=O)N(CCO)Cc5ccccc5)[C@@H]([Si](C)(C)c5ccc(OC)cc5)[C@@H]4C)c4ccccc43)cc2)cc1 | 0.321 (inactive) | 0.703 | -2 | -1.96 (inactive) | 0.274 (inactive) | 0.337 (inactive)
COc1c(C)cc(-c2cc3c(c(CCc4ccccc4)n2)[Si](C(C)C)(C(C)C)O[C@H]3c2ccccc2)cc1C | -0.0596 (inactive) | 0.0209 | -2.29 | 1.6 (inactive) | -0.0936 (inactive) | 0.0911 (inactive)
CC(C)C[C@H]1NC(=O)CNC(=O)[C@@]23C(=O)N[C@@H](Cc4ccccc4)C2[C@H](C)[C@@]2(C)O[C@H]2C3/C=C/C/C=C\CNC1=O (some centres not stated) | 0.282 (inactive) | 0.685 | 0.933 | -5.94 (inactive) | -0.386 (inactive) | -0.0588 (inactive)
CC(C)N1C(=O)[C@@]2(Cc3ccccc31)c1ccccc1C(=O)N(Cc1ccccc1)[C@H]2c1ccc(CO)cc1 | -0.205 (inactive) | -0.0467 | -0.32 | -0.075 (inactive) | 0.273 (inactive) | 0.685 (inactive)
COCCCNC(=O)[C@@]1(c2ccc([N+](=O)[O-])cc2)CC(=O)N(C2CCCCC2)[C@@H]1c1ccc(CO)cc1I | 0.266 (inactive) | 0.728 | -0.768 | -4.5 (inactive) | 0.237 (inactive) | 0.36 (inactive)
COC(=O)[C@]1(Cc2ccccc2N=[N+]=[N-])N=C(c2ccc(OCCCO)cc2)O[C@@H]1c1ccccc1CN=[N+]=[N-] | 0.11 (inactive) | 0.729 | -1.96 | -1.15 (inactive) | -0.446 (inactive) | -0.437 (inactive)
COc1cc(CO)cc(I)c1O[C@H]1C=C(C(=O)NCCO)C[C@@H](N(CCN2CCOCC2)C(=O)C2CCCO2)[C@@H]1O (some centres not stated) | 0.0188 (inactive) | 0.0326 | 0.0945 | -1.59 (inactive) | -0.866 (inactive) | -0.723 (inactive)
C=CCC(OC(C)=O)[C@@H]1[C@@H](N(Cc2ccc(-c3ccccc3)cc2)C(=O)Cc2ccc(OC)cc2)c2cc(OCCCO)ccc2N1C(=O)c1ccc2ccccc2c1 (some centres not stated) | -0.965 (inactive) | -0.0698 | -2.9 | -1.72 (inactive) | 0.443 (inactive) | 0.209 (inactive)
CCOC(=O)C1=CCC(c2cccn2C(=O)OC(C)(C)C)N(S(=O)(=O)c2ccc(C)cc2)C1 (configuration not stated) | 0.153 (inactive) | 0.732 | -1.62 | 0.323 (inactive) | -1.06 (inactive) | -1.18 (inactive)
C=CCOC(=O)[C@@H]1[C@H]2C(=O)O[C@H](c3ccccc3)[C@H](c3ccccc3)N2[C@H](c2ccc(OCCOC(=O)[C@@H]3C[C@@H]4C(=O)N[C@@H](CC(C)C)C(=O)N4[C@@H]3c3ccc(O)cc3)cc2)[C@@]12C(=O)Nc1ccc(I)cc12 | 0.78 (inactive) | 0.761 | -1.51 | 0.374 (inactive) | -0.926 (inactive) | -0.838 (inactive)
COCCCNC(=O)[C@@]1(Cc2ccccc2I)c2ccccc2C(=O)N(Cc2ccccc2OC)[C@H]1c1ccc(CO)cc1 | 1.02 (inactive) | 0.0714 | -1.07 | -4.88 (inactive) | -0.14 (inactive) | 0.04 (inactive)
O=C1O[C@@H](c2ccccc2)[C@@H](c2ccccc2)N2[C@@H](c3ccccc3OCCO)[C@]3(C(=O)Nc4ccc(C#CC5(O)CCCCCC5)cc43)[C@@H](C(=O)N3CCCCCCC3)[C@H]12 | 5.76 (inactive) | 0.878 | -2.38 | 4.83 (inactive) | 0.503 (inactive) | 0.639 (inactive)
